# Measured values: PubChem BioAssay (NCATS)
# “And” between values parts separate entries of the source, which are not always exact repeats. Equal values may be shown once. Results filed as inconclusive are left out. Unmarked numbers belong to inactive results. The source made the active and inactive calls. Calls follow the shape of the dose curve; as a rule, active = well fitted cell-killing curve with a large enough effect; inconclusive = small, poorly fitted or top-dose-only effect, or effect the other way; inactive = flat fitted curve, though single readings scatter. Non-standard residues stand in square brackets, D forms with d. Residues, ends and D or L forms follow the SMILES beside them. Peptide text beside a SMILES is read from it. *: point of attachment. Sta = CC(C)C[C@H](N)[C@@H](O)CC(=O)O; Isovaleryl = CC(C)CC(=O)*
# Tested on: HeLa
# Test: Primary qHTS to identify gynecologic anti-cancer compounds using libraries of approved drugs and bioactive compounds (AID 1345084); also: nearly all actives have a fitted effect of over 55% in size
# Details: Gynecologic cancer cell panel viability, ATPlite luminescence, 48 h; series mostly up to 57.5 µM; activity change, negative = cytotoxicity: at the top concentration
# Summary of the method: (§1)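 Five-point cytotoxicity, 48 h drug exposure at 37 C, 5% CO2, on cells seeded 16 h beforehand. ATP content read by ATPlite luminescence.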
# % is scaled to controls: 0 for no effect and ±100 for the full control effect; potency is read from the fitted curve at half-maximal effect.
Compound,"activity change, negative = cytotoxicity",Potency
CCC[C@@H]1C[C@@H](C(=O)N[C@@H]([C@H]2O[C@H](SC)[C@H](O)[C@@H](O)[C@H]2O)[C@@H](C)O)N(C)C1,18.6%,
COc1ccc(C2(C#N)CCC(C(=O)O)CC2)cc1OC1CCCC1 (centres undefined),18.9%,
CC(=O)Nc1ccc(O)cc1,14.2%,
Nc1ccc(S(N)(=O)=O)cc1,5.55%,
O=C(c1ccccc1)c1ccc2n1CCC2C(=O)O (centres undefined),-2.54%,
CCN(CC)C(=S)SSC(=S)N(CC)CC,-1.09%,
CCN(CCO)CCCC(C)Nc1ccnc2cc(Cl)ccc12 (centres undefined),2.67% [at 6.55 µM] and -11.2% [at 6.55 µM],
Clc1ccc(C(Cn2ccnc2)OCc2ccc(Sc3ccccc3)cc2)c(Cl)c1 (centres undefined),3.78%,
COCCCN1CCC(NC(=O)c2cc(Cl)c(N)c3c2OCC3)CC1,-0.864%,
O=C(O)CCNC(=O)c1ccc(N=Nc2ccc(O)c(C(=O)O)c2)cc1,2.84%,
CCCc1cc(=O)[nH]c(=S)[nH]1,1.8%,
Oc1ccc(OCc2ccccc2)cc1,18.2%,
Cc1cccc(C)c1OCC(=O)N[C@@H](Cc1ccccc1)[C@@H](O)C[C@H](Cc1ccccc1)NC(=O)[C@H](C(C)C)N1CCCNC1=O,-24.3%,
COC(=O)[C@H](Cc1ccccc1)NC(=O)[C@@H](N)CC(=O)O (H-Asp-Phe-OMe),-0.904%,
COc1cc2nc(N3CCN(C(=O)C4CCCO4)CC3)nc(N)c2cc1OC (centres undefined),-15.6%,
NS(=O)(=O)c1cc(C(=O)O)c(NCc2ccco2)cc1Cl,0.439%,
Cc1cc(=O)oc2cc(O)ccc12,-16.2%,
CC(C)c1nc(CN(C)C(=O)N[C@H](C(=O)N[C@@H](Cc2ccccc2)C[C@H](O)[C@H](Cc2ccccc2)NC(=O)OCc2cncs2)C(C)C)cs1,,inactive
CC1(C)CCC(C)(C)c2cc(NC(=O)c3ccc(C(=O)O)cc3)ccc21,-5.36%,

Compound,"activity change, negative = cytotoxicity",Potency
Cc1nc2n(c(=O)c1CCN1CCC(c3noc4cc(F)ccc34)CC1)CCCC2,-7.97%,
Cc1cc2cc3c(C)cc(=O)oc3c(C)c2o1,-5.3%,
CCC(C)(Oc1ccc(C2(c3ccc(OC(C)(CC)C(=O)O)cc3)CCCCC2)cc1)C(=O)O (centres undefined),,inactive
Nc1ncn([C@H]2C[C@H](O)[C@@H](CO)O2)c(=O)n1,8%,
CS(=O)(=O)OCCCCOS(C)(=O)=O,1.04%,
CC(C)CC(=O)N[C@H](C(=O)N[C@H](C(=O)N[C@@H](CC(C)C)[C@@H](O)CC(=O)N[C@@H](C)C(=O)N[C@@H](CC(C)C)[C@@H](O)CC(=O)O)C(C)C)C(C)C (Isovaleryl-VV[Sta]A[Sta]-OH),-9.08%,
CC1=C(C(=O)O)N2C(=O)[C@@H](NC(=O)[C@H](N)C3=CCC=CC3)[C@H]2SC1,-10.2%,
N=C(N=C(N)N)N1CCOCC1,-1.49%,
O=C(NCC1CCCCN1)c1cc(OCC(F)(F)F)ccc1OCC(F)(F)F (centres undefined),-20.6%,
CCC1=C(C)CN(C(=O)NCCc2ccc(S(=O)(=O)NC(=O)NC3CCC(C)CC3)cc2)C1=O (centres undefined),,inactive
NNc1nncc2ccccc12,-22.9% [at 25.3 µM],
CN1C(C(=O)Nc2ccccn2)=C(O)c2sccc2S1(=O)=O,-3.22%,
O=C(NOCC1CC1)c1ccc(F)c(F)c1Nc1ccc(I)cc1Cl,-12.6%,
CN(C)C(=O)COC(=O)Cc1ccc(OC(=O)c2ccc(N=C(N)N)cc2)cc1,3.68%,
COC(=O)C1=C(C)NC(C)=C(C(=O)OC(C)C)C1c1cccc2nonc12 (centres undefined),-21.1%,
Cn1c(NCCN(CCO)CCCc2ccc([N+](=O)[O-])cc2)cc(=O)n(C)c1=O,6.22%,
N=C(N)c1ccc2cc(OC(=O)c3ccc(N=C(N)N)cc3)ccc2c1,-8.76%,
CC(S)C(=O)NCC(=O)O (centres undefined),-5.87%,

# Tested on: Hek293T
# Test: as above
# Details: Gynecologic cancer cell panel viability, ATPlite luminescence, 48 h, control line for the selectivity index; series mostly up to 57.5 µM; activity change, negative = cytotoxicity: at the top concentration
# Summary of the method: as §1
Compound,"activity change, negative = cytotoxicity",Potency
CCC[C@@H]1C[C@@H](C(=O)N[C@@H]([C@H]2O[C@H](SC)[C@H](O)[C@@H](O)[C@H]2O)[C@@H](C)O)N(C)C1,6.81%,
COc1ccc(C2(C#N)CCC(C(=O)O)CC2)cc1OC1CCCC1 (centres undefined),1.99%,
CC(=O)Nc1ccc(O)cc1,9.94%,
Nc1ccc(S(N)(=O)=O)cc1,5.09%,
O=C(c1ccccc1)c1ccc2n1CCC2C(=O)O (centres undefined),8.49%,
CCN(CC)C(=S)SSC(=S)N(CC)CC,,8.91 µM (active)
CCN(CCO)CCCC(C)Nc1ccnc2cc(Cl)ccc12 (centres undefined),9.38% [at 6.55 µM] and 2.44% [at 6.55 µM],
Clc1ccc(C(Cn2ccnc2)OCc2ccc(Sc3ccccc3)cc2)c(Cl)c1 (centres undefined),-0.638%,
COCCCN1CCC(NC(=O)c2cc(Cl)c(N)c3c2OCC3)CC1,-22.7%,
O=C(O)CCNC(=O)c1ccc(N=Nc2ccc(O)c(C(=O)O)c2)cc1,4.19%,
CCCc1cc(=O)[nH]c(=S)[nH]1,2.97%,
Oc1ccc(OCc2ccccc2)cc1,0.235%,
Cc1cccc(C)c1OCC(=O)N[C@@H](Cc1ccccc1)[C@@H](O)C[C@H](Cc1ccccc1)NC(=O)[C@H](C(C)C)N1CCCNC1=O,-1.57%,
COC(=O)[C@H](Cc1ccccc1)NC(=O)[C@@H](N)CC(=O)O (H-Asp-Phe-OMe),-6.52%,
COc1cc2nc(N3CCN(C(=O)C4CCCO4)CC3)nc(N)c2cc1OC (centres undefined),-2.52%,
NS(=O)(=O)c1cc(C(=O)O)c(NCc2ccco2)cc1Cl,1.56%,
Cc1cc(=O)oc2cc(O)ccc12,-0.0243%,
CC(C)c1nc(CN(C)C(=O)N[C@H](C(=O)N[C@@H](Cc2ccccc2)C[C@H](O)[C@H](Cc2ccccc2)NC(=O)OCc2cncs2)C(C)C)cs1,,inactive
CC1(C)CCC(C)(C)c2cc(NC(=O)c3ccc(C(=O)O)cc3)ccc21,-0.587%,

Compound,"activity change, negative = cytotoxicity",Potency
Cc1nc2n(c(=O)c1CCN1CCC(c3noc4cc(F)ccc34)CC1)CCCC2,-5.25%,
Cc1cc2cc3c(C)cc(=O)oc3c(C)c2o1,2.08%,
CCC(C)(Oc1ccc(C2(c3ccc(OC(C)(CC)C(=O)O)cc3)CCCCC2)cc1)C(=O)O (centres undefined),,inactive
Nc1ncn([C@H]2C[C@H](O)[C@@H](CO)O2)c(=O)n1,-23.6%,
CS(=O)(=O)OCCCCOS(C)(=O)=O,18.2%,
CC(C)CC(=O)N[C@H](C(=O)N[C@H](C(=O)N[C@@H](CC(C)C)[C@@H](O)CC(=O)N[C@@H](C)C(=O)N[C@@H](CC(C)C)[C@@H](O)CC(=O)O)C(C)C)C(C)C (Isovaleryl-VV[Sta]A[Sta]-OH),-0.285%,
CC1=C(C(=O)O)N2C(=O)[C@@H](NC(=O)[C@H](N)C3=CCC=CC3)[C@H]2SC1,23.5%,
N=C(N=C(N)N)N1CCOCC1,11%,
O=C(NCC1CCCCN1)c1cc(OCC(F)(F)F)ccc1OCC(F)(F)F (centres undefined),-39.7%,
CCC1=C(C)CN(C(=O)NCCc2ccc(S(=O)(=O)NC(=O)NC3CCC(C)CC3)cc2)C1=O (centres undefined),,inactive
NNc1nncc2ccccc12,-8.48% [at 25.3 µM],
CN1C(C(=O)Nc2ccccn2)=C(O)c2sccc2S1(=O)=O,13.1%,
O=C(NOCC1CC1)c1ccc(F)c(F)c1Nc1ccc(I)cc1Cl,4.81%,
CN(C)C(=O)COC(=O)Cc1ccc(OC(=O)c2ccc(N=C(N)N)cc2)cc1,5.58%,
COC(=O)C1=C(C)NC(C)=C(C(=O)OC(C)C)C1c1cccc2nonc12 (centres undefined),-4.35%,
Cn1c(NCCN(CCO)CCCc2ccc([N+](=O)[O-])cc2)cc(=O)n(C)c1=O,-5.83%,
N=C(N)c1ccc2cc(OC(=O)c3ccc(N=C(N)N)cc3)ccc2c1,-6.53%,
CC(S)C(=O)NCC(=O)O (centres undefined),8.07%,
